In the library only some 11% were active in any assay of this set; here they are far more common.
Tau fluor counter: Counterscreen qHTS for Inhibitors of Tau Fibril Formation, Fluorescence Polarization; tau K18 P301L Alexa594 fluorescence, heparin fibrillization; Potency, µM (top dose mostly 57.7 µM), for the others: at the highest dose activity change, negative = decrease; 0.93% of 280,000 active; AID 1463, 2008; also: potency is read from the fitted curve at half-maximal effect; nearly all actives have a fitted effect of over 55% in size
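Human K18 P301L tau (15 uM unlabeled plus 0.24 uM Alexa 594-labeled, final) in 100 mM sodium acetate pH 7 was mixed with compound and 20 uM heparin and incubated 6 hr at 37 C.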
Tau fibril FP: qHTS for Inhibitors of Tau Fibril Formation, Fluorescence Polarization; Microtubule-associated protein tau (Homo sapiens), P10636; K18 P301L tau heparin fibrillization, Alexa594 FP, 6 h; Potency, µM (series often up to 57.7 µM), inactives show at the highest dose activity, negative = inhibition, actives largely listed as inhibitors; 0.39% of 280,000 active; also: potency is read from the fitted curve at half-maximal effect; nearly all actives have a fitted effect of over 55% in size
Target sequence (P10636 561-689 P618L limits assumed): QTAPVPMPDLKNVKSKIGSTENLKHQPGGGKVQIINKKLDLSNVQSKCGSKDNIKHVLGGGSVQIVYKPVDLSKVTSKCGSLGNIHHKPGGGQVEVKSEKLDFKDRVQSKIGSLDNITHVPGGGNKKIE
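FP of Alexa 594-tau after heparin (20 uM) induction. Substrate: human K18 P301L, 15 uM unlabeled, 0.24 uM labeled. Buffer 100 mM sodium acetate pH 7. 6 hr, 37 C.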
Coupling enz: qHTS Assay for Inhibitors of Fructose-1,6-bisphosphate Aldolase from Giardia Lamblia: Coupling assay counterscreen | activity change, negative = inhibition, % at 58.2 µM, hits read low | 0.67% of 290,000 active | AID 2472, 2010 | coupling enzyme system counterscreen, AmpLite Red fluorescence; in the data active = activity change below about -30%
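First, compound is pin-transferred into glyceraldehyde-3-phosphate coupling-enzyme reagent at 57.5 uM final and held 10 min at RT. Next, substrate, coupling system and AmpLite Red are added. After 20 min RT, fluorescence (525/598 nm) is read.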
G9a inh: qHTS Assay for Inhibitors of Histone Lysine Methyltransferase G9a. 8.8% of 350,000 active. AID 504332, 2011. G9a H3K9 monomethylation, AlphaScreen, 2 h. Histone-lysine N-methyltransferase EHMT2 (Homo sapiens), Q96KQ7. Potency, µM (highest dose often 102 µM), for inactives: at the top dose activity, negative = inhibition, usual class: inhibitors; also: potency is read from the fitted curve at half-maximal effect; nearly all actives have a fitted effect of over 75% in size
Target sequence (Q96KQ7 913-1193 limits assumed): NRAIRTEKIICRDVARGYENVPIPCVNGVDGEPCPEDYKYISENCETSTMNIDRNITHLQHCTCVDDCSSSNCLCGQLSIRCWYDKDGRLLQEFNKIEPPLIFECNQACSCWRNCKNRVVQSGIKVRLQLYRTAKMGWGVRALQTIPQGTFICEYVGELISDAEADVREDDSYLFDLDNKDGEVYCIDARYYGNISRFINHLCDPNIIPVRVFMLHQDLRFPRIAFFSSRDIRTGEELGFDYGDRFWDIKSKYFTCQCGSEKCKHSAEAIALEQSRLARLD
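Chemiluminescent proximity detection of H3K9 monomethylation, read after 10 min bead incubation in the dark. Reaction: 20 nM G9a, 500 nM biotin-H3K9 peptide, 20 uM SAM cofactor, 2 h, room temperature, following 15 min enzyme-compound preincubation.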
Sfp inh: qHTS Assay for Inhibitors of Bacillus subtilis Sfp phosphopantetheinyl transferase (PPTase). 4'-phosphopantetheinyl transferase ffp (Bacillus subtilis), Q9F4F7. Biochemical Sfp PPTase activity, qHTS. Potency, µM, for inactives: largest response in the series, negative = inhibition, actives largely listed as inhibitors. 3.5% of 310,000 active. AID 1490, 2009;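 also: the enzyme is Sfp with the accession as filed and its product quenches rhodamine fluorescence; potency is read from the fitted curve at half-maximal effect; 0% = enzyme reaction without inhibitor and -100% = no enzyme wells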
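Sfp 15 nM + cpd, 15 min RT; start w/ rhodamine-CoA 5 uM, BHQ-2-YbbR 12.5 uM (final); 50 mM Hepes pH 7.6, 10 mM MgCl2, 0.01% NP-40, 0.01% BSA; read 525/598 nm at 0 and 30 min.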
Tau ThT inhib: qHTS for Inhibitors of Tau Fibril Formation, Thioflavin T Binding | Microtubule-associated protein tau (Homo sapiens), P10636 | recombinant tau K18 P301L (four-repeat tau fragment), heparin-induced fibrillization, ThT fluorescence | Potency, µM (doses to about 57.4 µM), without a hit: at the top dose activity, negative = inhibition, actives largely listed as inhibitors | 2.1% of 270,000 active; also: potency is read from the fitted curve at half-maximal effect; nearly all actives have a fitted effect of over 55% in size
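Aggregation was driven by heparin (20 uM final) acting on recombinant tau […] bearing P301L in 100 mM sodium acetate pH 7; fibrils were detected with Thioflavin T.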
Numbers without * were called inactive; ? = inconclusive; . = not tested or not shown; [ ] = another dose, or the depositor's remark. Unless noted, calls follow the shape of the dose curve; as a rule, active = well fitted curve in the direction sought with a large enough effect; inconclusive = small, poorly fitted or top-dose-only effect, or another doubt; inactive = no such curve, though single readings can be large; an effect the other way counts as inactive or inconclusive. Unless noted, % is scaled to controls: 0 for no effect and ±100 for the full control effect.

SMILES	Tau fluor counter	Tau fibril FP	Coupling enz	G9a inh	Sfp inh	Tau ThT inhib
O=C(CC1C(=O)NCCN1C(=O)c1ccc([N+](=O)[O-])cc1)Nc1ccc(F)cc1 (stereo not drawn)	.	.	1.0	.	12.5%	.
COC(=O)CSc1nnc(-c2ccc3c(c2)OCO3)n1C	-1.9%	1.4%	1.9	12.2%	14.1%	-4.6%
CCOc1ccccc1C(=O)NCC(c1ccc(N(C)C)cc1)N1CCc2ccccc21 (stereo not drawn)	-19.5%	-0.9%	.	12.6µM*	.	?
O=Cc1nc(-c2ccccc2Cl)n2ccccc12	4.6%	0.2%	-0.9	0.8%[59 µM]	7.0%	0.7%
COc1ccc(N2CCN(c3cnc4ccccc4n3)CC2)cc1	?	4.6%	3.2	?	13.6%	?
CCCCNC(=O)C1CCN(c2nc3ccccc3nc2C(F)(F)F)CC1	-10.2%	-6.2%	.	-22.4%[59 µM]	.	0.1%
Nc1ccccc1SSc1ccccc1N	?	?	-3.8	1.58µM*	3.55µM*	.
COc1cccc2c1OCC(C(=O)Nc1nccs1)=C2	.	.	2.5	?	1.7%	.
COC(=O)N[C@@H](c1cccc(C)c1)C(C(C)=O)C(=O)OC (stereo partly drawn)	-9.8%	-4.6%	2.7	.	-6.7%	-9.8%
COC(=O)C(NC(=O)c1ccccc1C(=O)O)c1ccc2ccccc2c1 (stereo not drawn)	.	.	0.8	70.8µM*	7.2%	.
COc1cc(OC)c(NC(=O)c2ccco2)cc1Cl	-9.0%	-3.1%	-13.2	-33.6%[12.7 µM]	?	-4.8%
CCc1c(C)sc(NC(=O)c2cc(-c3cccc(Cl)c3)on2)c1C#N	-3.0%	?	.	3.16µM*	.	?
Cc1cc(-n2c(C)cc(C(=O)COc3ccc4ccc(=O)oc4c3)c2C)no1	-15.4%	9.4%	-19.4	56.6%[12.7 µM]	-15.1%	-19.2%
Cc1ccc(C2=NNC(C(O)C(O)C(O)CO)S2)cc1 (stereo not drawn)	-4.3%	0.2%	4.0	8.91µM*	-14.5%	?
Oc1ccc(N=C/C=C/c2ccc(Br)cc2)cc1-c1nc2ccccc2s1	?	-23.2%	-11.0	?	-15.0%	11.2µM*
Cc1nn(CCCC(=O)Nc2ccccc2C(F)(F)F)c(=O)c2c1sc1ccccc12	?	-7.4%	.	?	.	?
Cc1cccc(C)c1-n1c(C)cc(/C=N/NC(N)=S)c1C	-27.6%	4.4%	-3.6	50.1µM*	?	?
COc1ccc(CC(=O)NNC(=O)c2cccnc2)cc1OC	-8.7%	1.5%	0.1	0.1%	4.2%	-7.4%
CCOC(=O)NC(=O)COC(=O)c1ccc(Sc2ncn[nH]2)c([N+](=O)[O-])c1	-3.9%	-0.2%	13.3	20µM*	0.2%	-15.5%
COc1cccc(-c2nn3c(=O)cc(CN4CCN(S(=O)(=O)c5ccc(C)cc5)CC4)nc3s2)c1	-2.7%	-3.9%	.	0.9%[59 µM]	.	-7.8%
CN(C)CCCN(C(=O)c1ccc(N2C(=O)CCC2=O)cc1)c1nc2c(F)cccc2s1	-2.5%	4.4%	0.9	39.8µM*	2.5%	-8.6%
COCCN(C(=O)COC(=O)COc1ccc2c(c1)CCC2)c1c(N)n(Cc2ccccc2)c(=O)[nH]c1=O	.	.	.	4.1%[0.501 µM]	.	.
O=C(O)c1ccccc1C(=O)NNc1ccc(F)cc1F	-20.3%	-12.0%	3.1	50.1µM*	1.1%	?
O=C(Nc1ccccc1)c1ccc(-c2ccccc2C(F)(F)F)o1	-29.7%	-7.7%	-4.8	44.7µM*	-19.6%	-17.4%
CN1Cc2cc(C(=O)c3cc(Cl)cc(CSc4ncccn4)c3O)cnc2NC1=O	-12.0%	-2.3%	4.6	50.1µM*	1.8%	?

High-throughput results (PubChem)
